In PubChem BioAssay (NCI):
Compounds without any hit were thinned out: in the full panel of roughly 83,000, 20% have a hit.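 How to read the values: 0–100, growth inhibition (40 = 60% inhibited); 0, no net growth; -100 to 0, cell death (-40 = 40% of starting cells died; -100 = all dead).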 A number with no mark means an inactive call. Calls of active or inactive are those of the source. How the source made its calls: active means growth percent below 10; inactive means the rest.

Tests used:
Experiment in all cases: NCI-60 one-dose screen, 48 h (100 = growth as untreated, 0 = no growth, -100 = all killed)
Conditions in all cases: 10 µM unless noted
HCT-15 colon = tested on: HCT-15 colon
HT29 colon = tested on: HT29 colon
SNB-75 CNS = tested on: SNB-75 CNS
SNB-19 CNS = tested on: SNB-19 CNS
U251 CNS = tested on: U251 CNS
SK-MEL-5 melanoma = tested on: SK-MEL-5 melanoma
UACC-62 melanoma = tested on: UACC-62 melanoma
LOX IMVI melanoma = tested on: LOX IMVI melanoma
SK-MEL-28 melanoma = tested on: SK-MEL-28 melanoma

SMILES | growth (HCT-15 colon) | growth (HT29 colon) | growth (SNB-75 CNS) | growth (SNB-19 CNS) | growth (U251 CNS) | growth (SK-MEL-5 melanoma) | growth (UACC-62 melanoma) | growth (LOX IMVI melanoma) | growth (SK-MEL-28 melanoma)
COc1ccc(-n2nc(C)c3c(Nc4ccc(NC(=O)Nc5cccc(C(F)(F)F)c5)cc4)ncnc32)cc1 | 2.47% (active) | 1.63% (active) | -7.61% (active) | 12% | -49.7% (active) | -66.5% (active) | 3.5% (active) | -81.9% (active) | 11.6%
COc1ccc(-c2nc3cc(C(=O)Nc4cc(OC)c(OC)c(OC)c4)ccc3n2C2CCCCC2)cc1 | 80.2% | 102% | 82% | 98.1% | 96.6% | 77.8% | 80.2% | 95.5% | 97%
O=C1OCC2=C1C(c1ccncc1)c1cc3c(cc1N2CCO)OCO3 (configuration not stated) | 103% | 106% | 95.7% | 100% | 96.7% | 98.6% | 94.9% | 99.9% | 102%
O=C(COc1cccc(/C=C2\COc3ccccc3C2=O)c1)Nc1nccs1 | -17.9% (active) | -28.7% (active) | 77.3% | 73.5% | 22.6% | 52.3% | 78.2% | -96.8% (active) | -68.3% (active)
Cc1cc2nc3[nH]c4ccccc4c3nc2cc1C | 80.3% | 95.1% | 51.2% | 89.7% | 58.1% | 88.9% | 90.3% | 64.1% | 90%
CC1=CC(C)(C)Nc2ccc(Cc3ccc4c(c3)C(C)=CC(C)(C)N4)cc21 | 101% | 103% | 86.3% | 93.4% | 93.5% | 92.8% | 84.1% | 88.7% | 104%
CN(C)C(=S)N=Nc1c(O)[nH]c2ccccc12 | 31.7% | 28.7% | 48.4% | 18.3% | 17% | 4.77% (active) | -16.9% (active) | 14% | 37.5%
Cc1[nH]c(-c2ccc3cc[nH]c3c2)c2c1C(=O)CCCC2 | 30.6% | 27.4% | 6.65% (active) | 53.1% | 48.5% | 49.6% | 24.8% | 16.2% | 66.2%
COc1ccc2[nH]cc(-c3noc(C(=O)c4cn(C)c5ccc(F)cc45)n3)c2c1 | 94.4% | 109% | 74.6% | 96% | 101% | 92.5% | 88.2% | 93.2% | 105%
COCCNc1ccc2c3c(cccc13)C(=O)N(CCN(C)C)C2=O | 20% | 10.4% | 47.7% | 22.4% | 28.1% | -33.5% (active) | 3.48% (active) | 2.86% (active) | 37.5%
COc1ccc(C2CC(c3ccc4ccccc4c3)=NN2/C=C2\SC(=S)N(NC(=O)Cc3ccccc3Nc3c(Cl)cccc3Cl)C2=O)cc1 (configuration not stated) | 19.4% | 32.3% | -15.7% (active) | 32% | 16.1% | 19.6% | 42.8% | 37.1% | 57%
O=[N+]([O-])c1cnc(N2CCN(CC3CC3)CC2)nc1N1CCN(CC2CC2)CC1 | 96% | 87% | 81% | 100% | 98.4% | 99.5% | 110% | 99.6% | 91.3%
NC(=O)c1cc(I)ccc1NC(=O)/C=C/c1ccccc1Cl | 17.8% | 8.09% (active) | -14.5% (active) | 31.9% | 21.8% | 3.33% (active) | – | 50.7% | –
Cn1cccc1-c1nc2c3c(ccc2[nH]1)C(=O)c1ccccc1C3=O | 82.1% | 104% | 137% | 105% | 87.5% | 90.4% | – | 88.9% | 117%
CC1SC(c2ccc(N(C)C)cc2)N(NC(=O)C(O)(c2ccccc2)c2ccccc2)C1=O (configuration not stated) | 83.8% | 93.8% | 96.6% | 110% | 91.4% | 98.8% | – | 87.7% | 111%
Cn1cc(C(=O)c2nc(-c3c[nH]c4ccc(F)cc34)no2)c2cc(F)ccc21 | 68.6% | 101% | 79.8% | 101% | 100% | 92.8% | 81.7% | 95.2% | 103%
CC(C)(C)N1CCC1CN (configuration not stated) | 126% | 111% | 87.4% | 101% | 117% | – | 112% | 109% | 105%
CCCc1cc(=O)n2c(C(=O)Nc3cccc(C(=O)OCC)c3)c(C(=O)Nc3ccc(F)cc3)sc2n1 | 66.4% [30 µM] | 67.5% [30 µM] | 25.6% [30 µM] | 43.8% [30 µM] | 13.2% [30 µM] | 66.6% [30 µM] | – | 46.8% [30 µM] | 88.3% [30 µM]
CN1CCN(c2ccc(Nc3c4ccccc4nc4ccccc34)cc2)CC1 | 99.3% | 103% | 96.8% | 107% | 99.8% | 102% | 109% | – | 109%
O=C1Nc2cc(-c3ccc(O)cc3)ccc2/C1=C/c1ccc[nH]1 | 7.26% (active) | 8.88% (active) | 19% | 27.8% | 18.9% | – | 15.7% | -6.81% (active) | 23.6%
COc1ccc2nc(NC(=O)CSc3nnc4n3S(=O)(=O)c3ccccc3N4c3ccccc3)sc2c1 | 93.7% | 102% | 77.5% | 97.2% | 94.9% | 99.1% | 82.6% | – | 109%
Cc1ccc(C2Oc3ccccc3C3CC(c4cccs4)=NN32)cc1 (configuration not stated) | 100% | 109% | 81.7% | 96% | 92.5% | – | 96.2% | 94.4% | 103%
Cc1cc(C)nc(SC2=C(Nc3cccc(Cl)c3)C(=O)N(Cc3ccccc3)C2=O)n1 | 59.9% [30 µM] | 53.6% [30 µM] | 58.5% [30 µM] | 94.4% [30 µM] | 78.5% [30 µM] | 50.1% [30 µM] | – | 67.6% [30 µM] | 93.2% [30 µM]
Cc1ccc(NC(=O)/C=C/c2ccccc2)c(C(N)=O)c1 | 33.6% | 14.1% | 11.3% | 40.5% | 28.8% | 6.05% (active) | – | 51.2% | 33.1%
Cn1c(NCCc2ccc(O)c(O)c2)nc2c1c(=O)n(Cc1ccc(Cl)c(Cl)c1)c(=O)n2C | 45.7% | 94.4% | 56.1% | 84.3% | 77.9% | 65.4% | 73.9% | – | 77.3%
Cc1ccccc1COc1ccc(-c2ccnn2-c2ccc(Cl)cc2)cc1 | 39.9% | 17.6% | 60.7% | 62% | 46% | 66.6% | 60.7% | – | 69.4%
O=C(Nc1cccc2[nH]c(C(F)(F)F)nc12)c1ccc(-n2cnnn2)cc1 | 99.1% | 111% | 100% | 94% | 94.4% | – | 34.3% | 102% | 120%
C=C1c2nc3ccccc3n2C=C(c2ccc(Cl)cc2)N1Cc1ccc(OC)cc1 | 67.3% | 88.8% | 103% | 79.1% | 92.8% | 72.3% | 68% | – | 88.9%
FC(F)(F)c1ccc(-c2cn3nc(-c4c[nH]c5ccc(Br)cc45)sc3n2)cc1 | 70.6% | 97.4% | 86.1% | 100% | 92.2% | 96.3% | – | 88.2% | 111%
CCn1c(Cc2ccccc2Nc2c(Cl)cccc2Cl)nnc1SCC(=O)NN1C(=O)/C(=C/c2cc(OC)c(O)c(OC)c2)SC1=S | 50.4% | 25.5% | 2.65% (active) | 41.9% | 31.5% | 26.1% | 33.2% | – | 45.7%
